Source: PubChem
This is a sample that favours compounds with a hit; in the whole collection about 4.2% have one here.
Sfp PPTase inh: qHTS Assay for Inhibitors of Bacillus subtilis Sfp phosphopantetheinyl transferase (PPTase); Biochemical Sfp PPTase activity, qHTS; 4'-phosphopantetheinyl transferase ffp (Bacillus subtilis), Q9F4F7; AID 1490, 2009; Potency, µM, for inactives: largest response in the series, negative = inhibition, hits mostly inhibitors; hit rate 3.5% among 310,000;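 further: the enzyme is Sfp with the accession as filed and its product quenches rhodamine fluorescence; 0% = enzyme reaction without inhibitor and -100% = no enzyme wells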
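Step 1, compound plus 15 nM Sfp-PPTase, 15 min, room temperature. Step 2, add rhodamine-CoA (5 uM) and BHQ-2-YbbR (12.5 uM). Step 3, read 525/598 nm fluorescence at 0 and 30 min.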
ALOX12 inh: Primary qHTS assay for inhibitors of human arachidonate 12S-lipoxygenase (ALOX12): Round 2 | purified 12hLO, xylenol orange hydroperoxide absorbance | Polyunsaturated fatty acid lipoxygenase ALOX12 (Homo sapiens), P18054 | Potency, µM (doses to about 108 µM), without a hit: at the highest dose activity change, negative = inhibition, most hits filed as inhibitors | hit rate 1.1% among 580,000
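Hydroperoxide product was detected by ferrous iron/xylenol orange as the 573 to 405 nm absorbance ratio. Arachidonic acid at 40 uM (final) was turned over for 30 min at room temperature by 150 nM human 12hLO, pH 7.0 Hepes buffer, after 15 min compound preincubation.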
PLK1 PBD inh: qHTS for Inhibitors of PLK1-PDB (polo-like kinase 1 - polo-box domain): Primary Screen. Plk1 PBD binding of FITC phosphopeptide, fluorescence polarization. Potency, µM, for the others: max response, negative = inhibition, actives largely listed as inhibitors. hit rate 2.8% among 360,000; further: series mostly up to about 57 µM; nearly all actives have a fitted effect of over 65% in size
Target sequence (P53350 whole entry, looked up, the tested form may be a part): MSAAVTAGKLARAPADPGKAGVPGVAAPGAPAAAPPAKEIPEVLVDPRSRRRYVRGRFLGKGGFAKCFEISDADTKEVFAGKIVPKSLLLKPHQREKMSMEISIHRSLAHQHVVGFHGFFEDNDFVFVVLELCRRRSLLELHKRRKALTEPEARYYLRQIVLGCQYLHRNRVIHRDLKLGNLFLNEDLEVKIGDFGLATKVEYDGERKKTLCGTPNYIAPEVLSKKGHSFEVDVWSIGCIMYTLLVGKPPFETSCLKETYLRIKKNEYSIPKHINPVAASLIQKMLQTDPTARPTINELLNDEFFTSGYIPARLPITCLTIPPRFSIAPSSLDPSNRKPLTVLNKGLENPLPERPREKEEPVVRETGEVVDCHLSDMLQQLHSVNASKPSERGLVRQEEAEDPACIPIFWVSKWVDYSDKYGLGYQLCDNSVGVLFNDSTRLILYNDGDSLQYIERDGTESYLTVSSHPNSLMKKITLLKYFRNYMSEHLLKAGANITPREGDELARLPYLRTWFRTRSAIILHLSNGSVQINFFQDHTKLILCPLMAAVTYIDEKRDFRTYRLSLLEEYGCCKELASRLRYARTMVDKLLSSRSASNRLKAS
VDR inhibitor: Inhibitors of the vitamin D receptor (VDR): qHTS. Vitamin D3 receptor (Homo sapiens), P11473. VDR-SRC2-3 peptide fluorescence polarization, 2 h. Potency, µM, inactives show max response, negative = inhibition, actives largely listed as inhibitors. hit rate 0.93% among 400,000
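Measured by FP: displacement of SRC2-3 coactivator peptide from VDR by library compounds, following a two-hour ambient incubation.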
* hit, by the source's call; u = inconclusive; x = no result given; ! = not confirmed by another sample; [ ] = another dose, or the depositor's remark. The call rests on the fitted dose curve; in most records, active means well fitted curve in the direction sought with a large enough effect; inconclusive means small, poorly fitted or top-dose-only effect, or another doubt; inactive means no such curve, though single readings can be large; an effect the other way counts as inactive or inconclusive. Unless noted, on the % scale 0 is the no-effect control and ±100 the full control effect; potency means the concentration at half of the fitted maximal effect.

SMILES	Sfp PPTase inh	ALOX12 inh	PLK1 PBD inh	VDR inhibitor
O=C(CCn1ccc2cc(S(=O)(=O)N3CCCC3)ccc21)NCc1ccccc1	3%	-1%	u	2%
COc1ccc(-n2c(-c3cnccn3)n[nH]c2=S)cc1	50µM*	u	-6%	-9%
Cc1ccc(-c2cc(-c3ccccc3)c(C#N)c(N)n2)o1	7.9µM*	0.79µM*	21µM*	u
O=C(NC(=S)Nc1cccc([N+](=O)[O-])c1)c1ccco1	u	-8%	-10%	-13%
Cc1ccc(C(=O)NC(=S)Nc2cccc3nsnc23)cc1	14µM*	80%	-29%	-16%
CC1CCN(C(=O)CSc2nncn2-c2ccccn2)CC1	u	u	27µM*	u
O=C(Cc1ccccc1[N+](=O)[O-])NCc1ccncc1	13%	-6%	-1%	5%
CC(C)c1ccc(NC(=O)CSc2nc3ccccc3nc2N2CCCC2)cc1	6%	6.3µM*	-8%	-15%
CC(Cl)C(=O)NNC(=O)CNS(=O)(=O)c1ccccc1 (stereo not given)	6%	3%	27µM*	-6%
O=C(CN1CC(=O)Oc2ccccc21)NCc1ccco1	56µM*	u	-25%	-4%
COc1ccc(/C=N\N=C2/SC(CC(=O)O)C(=O)N2c2ccc(O)cc2)cc1OC (stereo not given)	11%	6%	-2%	-9%
COc1ccc(-c2[nH]nc3ncc(-c4cccnc4)nc23)c(C)c1	x	-3%[176 µM]	x	x
O=C(NC(=S)Nc1ccc(S(=O)(=O)Nc2nccs2)cc1)c1ccccc1F	-11%	-26%	15µM*	u
COCCNC(=O)c1sc2ncn(CC(=O)N3CCCCC3)c(=O)c2c1C	2%	0%	3.4µM*	-23%
CCOC(=O)C(=NC1CCS(=O)(=O)C1)NNc1ccccc1Cl (stereo not given)	u	13µM*	27µM*	-26%
CC1=C(C(N)=O)C(c2cccs2)NC(=O)N1 (stereo not given)	13%	-4%	3%	15%
OCC1CCCCN1C(=S)NCc1ccco1 (stereo not given)	50µM*	-8%	1%	-10%
O=S1(=O)C=C(Sc2nc3ccccc3s2)c2ccccc21	50µM*	x	2.7µM*	13µM*
NC(=O)NC(=O)CSc1nnc(-c2ccco2)n1Cc1ccccc1	3%	0%	-10%	-5%
COc1cc(Br)cc(CN2CCN(C/C=C/c3ccccc3)CC2)c1O	-24%	14µM*	3%	-12%
O=C(NC1CCCCC1)C(c1cccnc1)N(CCc1ccccc1)C(=O)Cc1cccs1 (stereo not given)	17%	21%	27µM*	u
Nc1ccccc1-c1n[nH]c(=S)s1	-25%	x	u	u
Cc1ccc(NC(=O)/C=C/c2ccccc2Cl)cc1Cl	x	-13%	x	2%
Cc1cc(/C=N/Nc2ccc([N+](=O)[O-])cn2)c(C)n1-c1ccc(C(=O)O)cc1	56µM*	u	-14%	-21%
O=C(O)CCCC(=O)Nc1ccn(-c2ccccc2)n1	5%	0%	11µM*	-13%
SMILES	Sfp PPTase inh	ALOX12 inh	PLK1 PBD inh	VDR inhibitor
O=C(Cc1ccccc1)N/N=C/c1ccccn1	x	1%	-6%	-3%
COc1ccccc1NC(=O)c1ccccc1S(=O)(=O)c1ccccc1[N+](=O)[O-]	0%	-17%	6µM*	-16%
COc1cc(C(=O)Nc2ccc3nc4n(c(=O)c3c2)CCCCC4)cc(OC)c1OC	28%	-7%	-21%	-1%
CN/N=C/c1ccc(C#N)cc1	25%	3%	1%	-22%
CN(C)C(=O)/N=N/C(=O)N(C)C	x	x	x	6.3µM*
Cc1cc(C(=O)N/N=C/c2ccc(N(C)C)o2)cs1	13µM*	241%	-14%	u
COc1ccc(NN=Nc2nc3c([nH]2)c(=O)n(C)c(=O)n3C)cc1	16µM*	u	4.7µM*	u
CN(Cc1ccc(N2CCCCC2)cc1)C(=O)CCC[C@H]1NC[C@@H]2C[C@H]1CN(Cc1ccccc1)C2	x	7.9µM*	x	x
Cc1ccc(C2C(C(N)=S)=C(N)OC3=C2C(=O)CC(C)(C)C3)cc1 (stereo not given)	3.5µM*	u	1%	u
COc1ccccc1NC(=O)c1cc2ccccc2o/c1=N\O	50µM*	453%	u	-10%
CCN(CC)CCNC(=O)Cn1cnc2sc(C)c(S(=O)(=O)N3CC(C)CC(C)C3)c2c1=O (stereo not given)	16%	5%	-9%	6%
CCc1ccc(Oc2nnnn2-c2ccc(C(N)=O)cc2)cc1	7%	-3%	0%	5%
Cc1ccc(CSc2ccc(-c3ccco3)nn2)cc1	28µM*	u	-10%	-4%
O=C(O)c1cc(N(Cc2ccccc2O)Cc2cc(O)ccc2O)ccc1O	18µM*	u	x	50µM*
Cn1cc(-c2ccc3c(n2)CN(Cc2ccc(F)cc2)C(=O)CO3)cn1	x	28%[176 µM]	x	x
CCc1ccc(S(=O)(=O)N2CCC3(CC2)C(=O)N(CC)c2ccccc23)cc1	x	-7%	x	x
O=C(CC1CC1)NC1CCCc2nc(-c3ccccc3)ncc21 (stereo not given)	x	64%	x	x
Cc1ccc(C2=NS(=O)(=O)N(C)C(C(=O)Nc3ccc(F)cc3F)=C2)cc1	-1%	-18%	-4%	-13%
Cc1nn(CC(=O)NCCCN2CCCC2=O)c(C)c1[N+](=O)[O-]	x	-19%	-5%	-2%
CCCCN(CC)C(=O)c1oc2ccc(S(=O)(=O)N3CCCC3)cc2c1C	8%	-17%	30µM*	u
COC(=O)CSc1nc(N2CCCC2)c2c(c1C#N)CCCC2	x	-22%	x	x
CCC(C)N=C1Sc2nc3ccc(C)cc3cc2CN1CCOC (stereo not given)	45µM*	u	24µM*	-27%
CCOC(=O)c1nn(-c2ccc(F)cc2)c(-c2ccccc2)c1C(=O)c1ccccc1	0%	8%	-8%	-4%
C/C(CC(=O)Nc1ccc(Cl)cc1Cl)=N\NC(N)=S	10%	u	-6%	-24%
CCN1/C(=C/C(=O)c2ccco2)Sc2ccccc21	50µM*	-27%	u	20%
O=C(Cc1cccs1)N/N=C/c1cccc2ccccc12	x	14%	x	x
COCCC(=O)N[C@H]1CC[C@]2(C)CCC([C@H](C)C(=O)N3CCC(C)CC3)[C@H](O)[C@H]2[C@@H]1C (stereo not given in full)	x	54%	x	x
O=C(N/N=C/c1cc2c(c([N+](=O)[O-])c1)OCO2)c1ccncc1	-16%	u	-22%	-5%
